Screening results from PubChem.
Only some compounds are listed: those with a hit (about 3.5% of all), similar ones and a draw of the others.
GPR151 activ – activators of human GPR151 | PathHunter beta-arrestin GPR151 cells, luminescence | activation, % at 11.2 µM | AID 1508602 | actives 1% (n = 650,000) | Q8TDV0; in the data active = activation above about 4.9%;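 also: 0% = median of compound wells and 100% = cells with positive control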
TEAD-YAP block – TEAD-YAP interaction inhibition; HEK-TIYL cells, TEAD-Gal4/YAP UAS-luciferase luminescence; inhibition, % at 9.12 µM; actives 1.4% (n = 640,000); in the data active = inhibition above about 32%;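 also: 0% = median of test compound wells and 100% = reference inhibitor wells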
FBW7 activator – human FBW7 E3 ligase activation, primary screen; AID 1259310; normalized activity (activation), % at 26.1 µM; actives 0.13% (n = 650,000); AlphaScreen FBW7–phospho-cyclin E peptide binding, activator screen; in the data active = normalized activity above about 1.9%;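 also: purified mutant Fbw7 with reduced substrate affinity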
Target sequence (Q969H0 whole entry, looked up): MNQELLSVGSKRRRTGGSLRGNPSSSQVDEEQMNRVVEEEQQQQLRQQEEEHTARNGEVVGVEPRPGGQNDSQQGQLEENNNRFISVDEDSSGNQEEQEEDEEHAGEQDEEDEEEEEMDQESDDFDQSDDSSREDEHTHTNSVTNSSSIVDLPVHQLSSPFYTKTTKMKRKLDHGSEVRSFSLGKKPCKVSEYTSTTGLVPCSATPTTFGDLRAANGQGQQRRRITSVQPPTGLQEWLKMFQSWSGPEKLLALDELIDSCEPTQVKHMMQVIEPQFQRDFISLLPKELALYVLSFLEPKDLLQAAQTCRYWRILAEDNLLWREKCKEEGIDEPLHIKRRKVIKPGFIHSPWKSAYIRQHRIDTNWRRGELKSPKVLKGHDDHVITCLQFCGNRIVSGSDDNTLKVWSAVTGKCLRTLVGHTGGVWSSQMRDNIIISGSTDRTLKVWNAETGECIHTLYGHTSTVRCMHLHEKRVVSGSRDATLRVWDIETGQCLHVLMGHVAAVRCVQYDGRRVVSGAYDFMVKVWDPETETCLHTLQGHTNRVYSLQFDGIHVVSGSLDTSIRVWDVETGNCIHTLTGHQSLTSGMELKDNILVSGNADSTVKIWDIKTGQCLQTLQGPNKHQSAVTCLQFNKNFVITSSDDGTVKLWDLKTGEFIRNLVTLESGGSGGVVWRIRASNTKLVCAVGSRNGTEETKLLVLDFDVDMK
MITF inh – human MITF inhibition, primary screen; O75030; AlphaScreen MITF homodimerization, bead proximity signal; inhibition, % at 2.6 µM; actives 0.91% (n = 650,000); AID 1259374; in the data active = inhibition above about 50%;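 also: 0% = vehicle wells with protein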
GPR151 conf act – confirmation of human GPR151 activators; AID 1508609; shares compounds with GPR151 activ; 6,700 tested, under 10 active; GPR151 PathHunter beta-arrestin cells, luminescence, 90 min; % of EA-reagent control over plate median; activation, % at 11.2 µM;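 active = mean percent activation across replicates above the confirmation screen cutoff of 4.91%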
GPR119 ag – activates human GPR119 in a GPR151 counter-screen. shares compounds with GPR151 activ. GPR119 PathHunter beta-arrestin cells, luminescence, 90 min; 0 = compound-well median, 100 = enzyme-acceptor control. activation, % at 11.2 µM. actives 0.3% (n = 6,700). AID 1508611;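 active = mean percent activation in the counterscreen above 29.09%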;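 also: counterscreen on off-target GPR119 to flag nonselective hits from the GPR151 activator screen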
Starred values were filed as active, the others as inactive; . = not tested or not shown.

SMILES	GPR151 activ	TEAD-YAP block	FBW7 activator	MITF inh	GPR151 conf act	GPR119 ag
CCNC(=O)[C@@H]1C[C@@H](NCc2cccc(OC)c2)CN1Cc1ccccc1Cl	-0.5	-3.1	0.0	-4.2	.	.
Cc1cccn2c(CN[C@@H]3CCCC[C@H]3c3ccccc3)c(C(=O)N3CCOCC3)nc12	5.0*	-3.2	0.2	12.9	1.0	0.7
CCOC(=O)c1ccccc1NC(=O)C1CCN(c2ccc(-c3cccs3)nn2)CC1	0.4	3.2	0.1	8.0	.	.
O=C(Nc1cccc(-c2nc3ccccc3s2)c1)c1ccc(N2C(=O)CCC2=O)cc1	7.4*	-1.9	0.0	1.8	-0.8	1.6
CCOc1ccccc1NC(=O)c1cc(S(=O)(=O)NCCc2ccccc2)ccc1F	5.0*	-2.6	0.1	11.3	-0.5	-15.2
CCOC(=O)C1(Cc2ccc(Cl)cc2)CCN(CCC(C)O)CC1 (stereo not drawn)	5.0*	6.3	0.4	15.0	-0.4	-11.4
Cc1ccc(S(=O)(=O)N(CC(N)=O)c2cccc([N+](=O)[O-])c2)cc1	8.4*	-6.5	0.0	-0.9	0.9	-0.7
O=C(NC(c1ccccc1Cl)c1ccc2cccnc2c1O)c1ccccc1 (stereo not drawn)	7.5*	72.0*	-1.2	-3.7	0.2	0.9
O=C(c1cccs1)N1CCN(C2CCCC2)CC1	-0.1	-9.5	0.1	45.0	.	.
Ic1cccc(-c2nc(-c3ccccn3)no2)c1	-2.2	10.4	-0.1	-3.7	.	.
O=c1[nH]c(=S)n(-c2ccccc2)c(O)c1/C=C1\C=CC=N1	0.3	-7.8	0.1	-6.9	.	.
COC(=O)c1ccc(NC(=O)Cn2nc3n(C)c4ccccc4n3c(=O)c2=O)cc1	8.8*	-12.3	-0.1	3.0	0.9	1.9
N#CC1=C(N)Oc2c(c(C(F)(F)F)nn2-c2ccccc2)C1c1c(F)cccc1Cl (stereo not drawn)	-0.4	1.6	0.1	17.0	.	.
COc1ccc([N+](=O)[O-])cc1N=Cc1ccc(C#N)cc1	5.1*	1.1	0.5	-6.1	-0.2	6.1
CCOC(=O)CC(=O)c1cc2ccc(N(CC)CC)cc2oc1=O	5.4*	-17.3	0.3	-2.1	0.0	12.1
O=C1NC(=S)N(c2ccccc2F)C(=O)/C1=C/c1ccc(N2CCOCC2)o1	-1.3	-8.2	0.0	6.7	.	.
CC(C)(C)C(=O)COC(=O)CCC(=O)c1cccs1	6.1*	-10.1	0.1	5.6	0.2	8.0
COC(=O)c1cccc(NC(=O)CN2C(=O)c3ccc([N+](=O)[O-])cc3C2=O)c1C	5.1*	-2.9	0.8	-9.5	0.5	9.7
COc1ccc(Cl)cc1NC(=O)c1cc(S(=O)(=O)N2CCCCC2)ccc1F	1.5	6.9	-0.1	-3.0	.	.
CCOc1ccc(S(=O)(=O)NCC2CCN(C3CCCC3)CC2)cc1	0.2	-5.2	0.0	-14.4	.	.
Cn1c(=O)[nH]c(=O)c2c1nc(NCCCN1CCOCC1)n2CCO	10.1*	-5.9	-0.1	-0.4	0.0	4.8
O=C(NCc1ccccc1)c1csc(Nc2ccccc2)n1	-1.0	-4.7	-0.1	2.3	.	.
Cc1ccc(NC(=O)CSc2nnc(NC(=O)c3ccccc3[N+](=O)[O-])s2)cc1	-3.9	-31.8	0.0	-16.6	.	.
O=[N+]([O-])c1ccc(-c2csc(SC/C=C/c3ccccc3)n2)cc1	2.3	3.1	0.0	20.6	.	.
O=C(NCc1ccc2c(c1)OCO2)C(=O)Nc1ccccc1	-0.6	-22.0	0.1	16.1	.	.
SMILES	GPR151 activ	TEAD-YAP block	FBW7 activator	MITF inh	GPR151 conf act	GPR119 ag
C=CCOc1ccc(C2/C(=C(/O)c3ccc(OCC)c(C)c3)C(=O)C(=O)N2Cc2cccnc2)cc1 (stereo not drawn)	6.6*	2.9	0.0	-18.7	0.2	-16.6
NC(=O)CCN(CCC(N)=O)S(=O)(=O)c1ccccc1	6.6*	-1.8	0.4	13.8	-1.2	-4.4
Cc1ccc(S(=O)(=O)N2CCCC(N3CCOCC3)C2)cc1Cl (stereo not drawn)	1.7	6.9	-0.1	6.8	.	.
COC(=O)c1cnc(N2CCN(Cc3ccc4c(c3)OCO4)CC2)c2ccccc12	-1.3	9.3	0.0	1.5	.	.
c1cc(CNc2nc3nonc3nc2NC2CC2)c2cc[nH]c2c1	5.5*	-1.1	-0.1	9.9	-0.2	7.6
O=C(Cn1cnc2scc(-c3ccccc3)c2c1=O)NCCCN1CCOCC1	-1.3	4.2	0.3	-1.1	.	.
NC(=O)c1ccccc1NC(=O)CCN1C(=O)c2cccc([N+](=O)[O-])c2C1=O	5.4*	-1.2	0.8	8.9	-1.1	7.8
